Article PMC4336329 (PLoS ONE, 2015)
Screen size: about 310,000 compounds; about 14,000 (4.5%) showed an effect of 50% or more. Effects have a minus sign here. The sample as a whole holds a higher share of strong results than the screen did.

Biological target: human ether-à-go-go-related gene (hERG) potassium channel (human, UniProt Q12809)
Experiment: primary screen, population patch clamp on CHO cells stably expressing hERG; higher = less effect of the substance
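Note: peak tail current of the secondary pulse compared with the same well before compound.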

Chain of human ether-à-go-go-related gene (hERG) potassium channel (Q12809 whole entry, looked up): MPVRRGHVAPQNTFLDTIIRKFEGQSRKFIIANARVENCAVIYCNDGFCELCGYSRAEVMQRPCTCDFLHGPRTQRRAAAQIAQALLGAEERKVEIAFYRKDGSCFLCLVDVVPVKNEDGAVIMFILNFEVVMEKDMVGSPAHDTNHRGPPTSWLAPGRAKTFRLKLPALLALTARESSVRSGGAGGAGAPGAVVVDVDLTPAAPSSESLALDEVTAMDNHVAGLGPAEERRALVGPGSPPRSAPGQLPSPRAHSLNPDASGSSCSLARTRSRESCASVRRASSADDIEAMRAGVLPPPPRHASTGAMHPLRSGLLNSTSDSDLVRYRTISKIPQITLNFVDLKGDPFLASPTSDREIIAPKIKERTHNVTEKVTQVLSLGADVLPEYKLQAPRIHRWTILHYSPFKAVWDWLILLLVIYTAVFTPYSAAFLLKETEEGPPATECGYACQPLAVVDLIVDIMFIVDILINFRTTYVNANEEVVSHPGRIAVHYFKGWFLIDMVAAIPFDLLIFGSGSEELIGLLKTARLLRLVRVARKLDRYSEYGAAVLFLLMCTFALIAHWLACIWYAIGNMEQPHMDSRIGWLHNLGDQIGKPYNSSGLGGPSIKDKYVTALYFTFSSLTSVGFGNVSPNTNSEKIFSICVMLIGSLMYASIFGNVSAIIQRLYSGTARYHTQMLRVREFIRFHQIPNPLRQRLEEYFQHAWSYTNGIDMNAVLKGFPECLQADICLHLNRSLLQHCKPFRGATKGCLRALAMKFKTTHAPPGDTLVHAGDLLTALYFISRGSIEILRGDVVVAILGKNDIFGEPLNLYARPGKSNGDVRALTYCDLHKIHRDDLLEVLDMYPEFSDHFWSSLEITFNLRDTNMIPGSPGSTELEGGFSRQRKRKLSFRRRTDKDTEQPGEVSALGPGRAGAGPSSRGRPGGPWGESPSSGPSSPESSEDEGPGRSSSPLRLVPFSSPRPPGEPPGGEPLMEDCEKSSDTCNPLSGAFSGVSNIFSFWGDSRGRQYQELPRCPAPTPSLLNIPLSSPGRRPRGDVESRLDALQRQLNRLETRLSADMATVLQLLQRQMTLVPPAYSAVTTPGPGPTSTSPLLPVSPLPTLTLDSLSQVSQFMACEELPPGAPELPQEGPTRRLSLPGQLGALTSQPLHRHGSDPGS

Question: How did the “hERG current change (%, negative = inhibition) at 10uM” value turn out when CCOc1ccc(C2=Nn3c(nnc3-c3ccco3)SC2)cc1 was run?
Answer: -10.7%

Question: How did the “hERG current change (%, negative = inhibition) at 10uM” value turn out when CC(C)Oc1cccc(-c2cc(C(=O)NN3CCOCC3)c3ccccc3n2)c1 was run?
Answer: -60.8%

Question: How did the “hERG current change (%, negative = inhibition) at 10uM” value turn out when COc1cc(C(=O)OCC(=O)c2c[nH]c3ccccc23)ccc1OCC(=O)N1CCOCC1 was run?
Answer: 5.92%

Question: For CCN(CC)CCN(C(=O)c1ccc(S(=O)(=O)N2CCOCC2)cc1)c1nc2cc3c(cc2s1)OCCO3.Cl, which “hERG current change (%, negative = inhibition) at 10uM” value is on record?
Answer: -69.2%

Question: With CC1(C)Oc2ccc(C(=O)N3CCOCC3)cc2N(CC(=O)N2CCOCC2)C1=O as the compound, how does the “hERG current change (%, negative = inhibition) at 10uM” value read?
Answer: 18.7%

Question: For O=C1c2ccccc2N2C(=O)c3ccccc3[C@H]2N1c1ccccc1, which “hERG current change (%, negative = inhibition) at 10uM” value is on record?
Answer: -22.4%

Question: Which “hERG current change (%, negative = inhibition) at 10uM” value does the source give for COc1cccc(C2c3[nH]c4ccccc4c3CCN2Cc2cnc(C)s2)c1OC (centres unmarked) here?
Answer: 2.51%

Question: How did the “hERG current change (%, negative = inhibition) at 10uM” value turn out when CC(C)[C@H](NC(=O)c1cccc(S(=O)(=O)N2CCCC2)c1)c1nc2ccccc2[nH]1 was run?
Answer: 9.05%

Question: CCOc1ccc2c(c1)C(N(CCN1CCOCC1)C(=S)Nc1ccccc1OC)CC(C)(C)O2 (centres unmarked) was tested. Which “hERG current change (%, negative = inhibition) at 10uM” value did it give?
Answer: -24.9%

Question: CCN1C(=O)c2cccc3c(S(=O)(=O)N(C(=O)c4ccncc4)c4ccc(OC)cc4)ccc1c23 was tested. Which “hERG current change (%, negative = inhibition) at 10uM” value did it give?
Answer: -7.51%

Question: With O=C(CCN1CCCC1=O)NC1CCCc2c1cnn2-c1ccc(F)cc1F (centres unmarked) as the compound, how does the “hERG current change (%, negative = inhibition) at 10uM” value read?
Answer: -2.54%

Question: How did the “hERG current change (%, negative = inhibition) at 10uM” value turn out when Nc1cc(=O)[nH]c(N)n1 was run?
Answer: 15.9%

Question: With CC(C)OC(=O)CC(=O)CSc1nc2c(c(-c3cccs3)c1C#N)CCC2 as the compound, how does the “hERG current change (%, negative = inhibition) at 10uM” value read?
Answer: -8.89%

Question: Which “hERG current change (%, negative = inhibition) at 10uM” value does the source give for Cc1ccc2c(c1)C1CN(C)CCC1N2C(=O)c1cccc(S(=O)(=O)N2CC(C)CC(C)C2)c1.Cl (centres unmarked) here?
Answer: -44.8%

Question: For CCn1nc(C(=O)NNC(=O)COc2ccc(OC)cc2)c2ccccc2c1=O, which “hERG current change (%, negative = inhibition) at 10uM” value is on record?
Answer: -23.4%

Question: Which “hERG current change (%, negative = inhibition) at 10uM” value does the source give for Cl.N=c1n(CCCOc2ccc(F)cc2)c2ccccc2n1CC(N)=O here?
Answer: -41.6%

Question: For COc1ccc(SC[C@H](Cc2ccccc2)N2CC[C@@H](O)CCC2=O)cc1, which “hERG current change (%, negative = inhibition) at 10uM” value is on record?
Answer: -8.62%

Question: With O=[N+]([O-])c1ccc(N2CCN(S(=O)(=O)c3ccccc3)CC2)c2cccnc12 as the compound, how does the “hERG current change (%, negative = inhibition) at 10uM” value read?
Answer: -76.8%

Question: How did the “hERG current change (%, negative = inhibition) at 10uM” value turn out when Cc1ccc2c(c1)NC(=O)C(CC(=O)NCCCN1CCCCC1C)O2 (centres unmarked) was run?
Answer: -4.68%

Question: How did the “hERG current change (%, negative = inhibition) at 10uM” value turn out when c1ccc(CNc2nc(-c3cccnc3)nc3ccccc23)cc1 was run?
Answer: -23.4%

Question: Which “hERG current change (%, negative = inhibition) at 10uM” value does the source give for C[C@H](NC(=O)c1ccccc1Cl)C(=O)OCc1cn2cc(Cl)ccc2n1 here?
Answer: -7.08%

Question: With O=C(/C=C/c1ccc(Cl)cc1Cl)N1CCc2ccccc21 as the compound, how does the “hERG current change (%, negative = inhibition) at 10uM” value read?
Answer: -1.39%

Question: Which “hERG current change (%, negative = inhibition) at 10uM” value does the source give for CCCCn1c(=N)n(CC(O)COc2cccc(C)c2)c2ccccc21.Cl (centres unmarked) here?
Answer: -72.6%

Question: How did the “hERG current change (%, negative = inhibition) at 10uM” value turn out when Cc1ccc(-c2ncccc2OC(=O)C23CC4CC(CC(C4)C2)C3)cc1.Cl was run?
Answer: 12%

Question: With COc1ccc(OC)c(NC(=O)CS(=O)(=O)Cc2nc(-c3ccccc3C)oc2C)c1 as the compound, how does the “hERG current change (%, negative = inhibition) at 10uM” value read?
Answer: 7.66%

Question: Which “hERG current change (%, negative = inhibition) at 10uM” value does the source give for COc1ccc(-c2csc(N(Cc3ccccc3)C(=O)COc3ccc(Cl)cc3)n2)cc1 here?
Answer: 4.31%

Question: For Cc1ccnc(NC(=O)CCCc2ccccc2)c1, which “hERG current change (%, negative = inhibition) at 10uM” value is on record?
Answer: 13%

Question: How did the “hERG current change (%, negative = inhibition) at 10uM” value turn out when C/C(CC1CC(COCCC(C)C)OC1=O)=N\NC(N)=S (centres unmarked) was run?
Answer: 4.37%

Question: COc1ccc(NC(=O)c2cc3ccccc3[nH]2)cc1 was tested. Which “hERG current change (%, negative = inhibition) at 10uM” value did it give?
Answer: 15.4%

Question: How did the “hERG current change (%, negative = inhibition) at 10uM” value turn out when FC(F)(F)c1ccc(-c2csc(-c3ccno3)n2)cc1 was run?
Answer: 1.72%

Question: For Cc1nc(-c2cccnc2)sc1C(=O)Nc1ccc(Cl)cc1, which “hERG current change (%, negative = inhibition) at 10uM” value is on record?
Answer: -29.2%

Question: Nn1c(SCC(=O)Nc2ccc(F)cc2)nnc1-c1ccccn1 was tested. Which “hERG current change (%, negative = inhibition) at 10uM” value did it give?
Answer: -53.6%

Question: For CN(CCNC(=O)C1CCCN(c2ncnc3c2nc2n3CCCCC2)C1)Cc1ccccc1 (centres unmarked), which “hERG current change (%, negative = inhibition) at 10uM” value is on record?
Answer: -29.1%

Question: Which “hERG current change (%, negative = inhibition) at 10uM” value does the source give for Cc1ccc(S(=O)(=O)N2CCN(C(=O)c3c(-c4ccccc4)noc3C)CC2)cc1C here?
Answer: 1.83%

Question: For CCOc1ccccc1N1CCN(Cc2ccc(OC)c(OC)c2OC)CC1, which “hERG current change (%, negative = inhibition) at 10uM” value is on record?
Answer: -51.9%

Question: CN(C)CCNC(=O)Nc1ccc(Cl)c(Cl)c1 was tested. Which “hERG current change (%, negative = inhibition) at 10uM” value did it give?
Answer: -23.4%

Question: How did the “hERG current change (%, negative = inhibition) at 10uM” value turn out when Cc1ccccc1Nc1nc(N)nc(COC(=O)C2CCCCC2)n1 was run?
Answer: 8.35%

Question: Which “hERG current change (%, negative = inhibition) at 10uM” value does the source give for CN1C[C@@H]2C(c3ccccc3)C3(c4ccc(C#N)cc4)CC2(C3)[C@H]1c1ccccc1 (some centres unmarked) here?
Answer: -32.5%

Question: With O=C(c1cccnc1)N1CCN(c2ccc([N+](=O)[O-])cc2Cl)CC1 as the compound, how does the “hERG current change (%, negative = inhibition) at 10uM” value read?
Answer: -65%

Question: With O=C(c1cccc(S(=O)(=O)N2CCCC2)c1)N1CCN(c2ccccc2)CC1 as the compound, how does the “hERG current change (%, negative = inhibition) at 10uM” value read?
Answer: -13%

Question: How did the “hERG current change (%, negative = inhibition) at 10uM” value turn out when CC(=O)Nc1ccc(Nc2nnc(-c3ccc(O)cc3)c3ccccc23)cc1 was run?
Answer: 10.2%

Question: Which “hERG current change (%, negative = inhibition) at 10uM” value does the source give for CCOc1ccc(/C=N/N2C(=O)C(CC(=O)Nc3ccc(F)cc3F)SC2=NC)cc1OC (centres unmarked) here?
Answer: 3.82%

Question: CC(=O)Nc1ccc(S(=O)(=O)NCCC(=O)OCc2ccc([N+](=O)[O-])cc2)cc1 was tested. Which “hERG current change (%, negative = inhibition) at 10uM” value did it give?
Answer: -57.4%

Question: How did the “hERG current change (%, negative = inhibition) at 10uM” value turn out when O=C(Nc1ccccc1[N+](=O)[O-])c1ccc(S(=O)(=O)N2CCCC2)cc1 was run?
Answer: 1.84%

Question: Which “hERG current change (%, negative = inhibition) at 10uM” value does the source give for Cc1ccc(NS(=O)(=O)c2cccc(C(=O)NCC3(N(C)C)CCCCC3)c2)cc1 here?
Answer: -22.4%

Question: CC1(C)C(=O)Nc2ccccc2N1C(=O)COC(=O)CSc1ccc(F)cc1 was tested. Which “hERG current change (%, negative = inhibition) at 10uM” value did it give?
Answer: -2.24%

Question: How did the “hERG current change (%, negative = inhibition) at 10uM” value turn out when COc1cccc(C(=O)C2CCCN(Cc3ccc4nsnc4c3)C2)c1 (centres unmarked) was run?
Answer: -26%

Question: With NS(=O)(=O)c1ccc(OC(=O)CNC(=O)OCc2ccccc2)cc1 as the compound, how does the “hERG current change (%, negative = inhibition) at 10uM” value read?
Answer: 11%

Question: With CCNc1nc(-c2ccc(OC(F)F)cc2)c(C)s1 as the compound, how does the “hERG current change (%, negative = inhibition) at 10uM” value read?
Answer: 15.1%

Question: How did the “hERG current change (%, negative = inhibition) at 10uM” value turn out when N#CCC(=O)Nc1ccc(C(=O)N2CCN(c3ccccn3)CC2)cc1 was run?
Answer: 18.4%

Question: For CCN(CC)C(=O)CSc1nc2ccccc2c(=O)n1CC, which “hERG current change (%, negative = inhibition) at 10uM” value is on record?
Answer: -1.18%

Question: With O=C(O)C(=O)O.c1ccc(OCCN2CCN(C(c3ccccc3)c3ccccc3)CC2)cc1 as the compound, how does the “hERG current change (%, negative = inhibition) at 10uM” value read?
Answer: -14.6%

Question: Which “hERG current change (%, negative = inhibition) at 10uM” value does the source give for O=C(NNc1nc(-c2ccccc2)c2cc(Br)ccc2n1)c1ccc(S(=O)(=O)N2CCCCC2)cc1 here?
Answer: 8.26%
